According to PubChem BioAssay (NCATS):
Records with an inconclusive call do not appear. A call without a number means that no potency is given here. Activity calls are given as the source filed them. Unless noted, calls follow the shape of the dose curve; as a rule, active = well fitted curve in the direction sought with a large enough effect; inconclusive = small, poorly fitted or top-dose-only effect, or another doubt; inactive = no such curve, though single readings can be large; an effect the other way counts as inactive or inconclusive.

Legend:
[1] = biological target: D(1A) dopamine receptor (Homo sapiens) (UniProt P21728); experiment: HTS Assay for Allosteric Agonists of the Human D1 Dopamine Receptor: Primary Screen for Agonists (AID 488981); also: potency is read from the fitted curve at half-maximal effect
D(1A) dopamine receptor (Homo sapiens), sequence (P21728 whole entry, looked up): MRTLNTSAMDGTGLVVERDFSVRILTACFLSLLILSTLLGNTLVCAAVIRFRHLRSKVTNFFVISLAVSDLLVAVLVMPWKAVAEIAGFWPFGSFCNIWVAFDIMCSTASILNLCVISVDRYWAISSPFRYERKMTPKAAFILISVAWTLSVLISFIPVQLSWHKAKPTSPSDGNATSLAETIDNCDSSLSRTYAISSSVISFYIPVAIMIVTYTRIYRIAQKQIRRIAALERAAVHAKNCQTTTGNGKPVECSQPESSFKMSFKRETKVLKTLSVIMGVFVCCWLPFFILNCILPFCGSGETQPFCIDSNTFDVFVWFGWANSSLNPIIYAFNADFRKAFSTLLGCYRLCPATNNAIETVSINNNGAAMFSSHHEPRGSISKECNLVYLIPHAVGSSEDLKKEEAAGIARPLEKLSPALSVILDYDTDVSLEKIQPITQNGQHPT
Method in brief: (§1)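 Calcium flux in an inducible, force-coupled HEK293 Trex D1 line (overnight at 30 C): agonist mode is the 180 s kinetic read after compound; potentiator mode is the following 180 s read after dopamine at EC20.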

[2] = biological target: D(1A) dopamine receptor (Homo sapiens) (UniProt P21728); experiment: HTS Assay for Allosteric Agonists of the Human D1 Dopamine Receptor: Primary Screen for Potentiators (AID 488982)
Method in brief: as §1

[3] = biological target: D(1A) dopamine receptor (Homo sapiens) (UniProt P21728); experiment: HTS Assay for Allosteric Agonists of the Human D1 Dopamine Receptor: Primary Screen for Antagonists (AID 488983);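 also: calcium flux response to an EC80 dopamine challenge measured with no-wash dye; nearly all actives have a fitted effect of over 65% in size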; also: potency is read from the fitted curve at half-maximal effect
Method in brief: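 Calcium flux readout, no-wash dye, inducible HEK293 T-REx D1 line (force-coupled). Compound added after 10 s baseline, 180 s kinetic read; then dopamine at EC80, further 180 s read.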

[4] = biological target: ATP-dependent 6-phosphofructokinase (Trypanosoma brucei brucei) (UniProt O15648); experiment: qHTS Assay to Find Inhibitors of T. brucei phosphofructokinase: hit validation (AID 492961);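 also: luminescence reports ADP formed as PFK phosphorylates fructose-6-phosphate with ATP; series mostly up to about 51 µM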
ATP-dependent 6-phosphofructokinase (Trypanosoma brucei brucei), sequence (O15648 whole entry, looked up): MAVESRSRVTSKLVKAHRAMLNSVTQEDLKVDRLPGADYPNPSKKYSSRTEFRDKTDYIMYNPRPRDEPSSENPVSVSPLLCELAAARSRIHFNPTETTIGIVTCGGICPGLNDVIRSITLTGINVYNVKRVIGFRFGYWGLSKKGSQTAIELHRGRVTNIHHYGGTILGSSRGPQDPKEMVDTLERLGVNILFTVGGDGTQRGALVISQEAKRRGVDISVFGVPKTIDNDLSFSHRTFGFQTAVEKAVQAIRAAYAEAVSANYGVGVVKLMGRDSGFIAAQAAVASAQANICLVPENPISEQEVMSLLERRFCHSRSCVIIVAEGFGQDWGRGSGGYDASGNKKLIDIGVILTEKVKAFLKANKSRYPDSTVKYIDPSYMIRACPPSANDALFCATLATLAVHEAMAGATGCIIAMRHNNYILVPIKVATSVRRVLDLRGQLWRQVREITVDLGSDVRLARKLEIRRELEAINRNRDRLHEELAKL
Method in brief: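 ADP-Glo luminescence read-out of ADP formed by 1.25 nM PFK from 0.1 mM ATP and 0.5 mM F6P (TEA pH 8.0, 45 min, RT). Compounds titrated; activity normalized to no-enzyme and full-enzyme controls.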

[5] = Validation screen for small molecules that induce genotoxicity in human embryonic kidney (HEK293T) cells expressing luciferase-tagged ELG1 (AID 493106)
Method in brief: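 qHTS format; 2,000 HEK293T ELG1-luc cells/well; 23 nL compound via pin tool; 16 hr, 37 °C/5% CO2; ONE-Glo, 30 min RT; luminescence read.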

[6] = biological target: ATPase family AAA domain-containing protein 5 (Homo sapiens) (UniProt Q96QE3); experiment: Validation screen for small molecules that inhibit ELG1-dependent DNA repair in human embryonic kidney (HEK293T) cells expressing luciferase-tagged ELG1 (AID 493107); also: nearly all actives have a fitted effect of over 70% in size; also: potency is read from the fitted curve at half-maximal effect
ATPase family AAA domain-containing protein 5 (Homo sapiens), sequence (Q96QE3 whole entry, looked up, the tested form may be a part): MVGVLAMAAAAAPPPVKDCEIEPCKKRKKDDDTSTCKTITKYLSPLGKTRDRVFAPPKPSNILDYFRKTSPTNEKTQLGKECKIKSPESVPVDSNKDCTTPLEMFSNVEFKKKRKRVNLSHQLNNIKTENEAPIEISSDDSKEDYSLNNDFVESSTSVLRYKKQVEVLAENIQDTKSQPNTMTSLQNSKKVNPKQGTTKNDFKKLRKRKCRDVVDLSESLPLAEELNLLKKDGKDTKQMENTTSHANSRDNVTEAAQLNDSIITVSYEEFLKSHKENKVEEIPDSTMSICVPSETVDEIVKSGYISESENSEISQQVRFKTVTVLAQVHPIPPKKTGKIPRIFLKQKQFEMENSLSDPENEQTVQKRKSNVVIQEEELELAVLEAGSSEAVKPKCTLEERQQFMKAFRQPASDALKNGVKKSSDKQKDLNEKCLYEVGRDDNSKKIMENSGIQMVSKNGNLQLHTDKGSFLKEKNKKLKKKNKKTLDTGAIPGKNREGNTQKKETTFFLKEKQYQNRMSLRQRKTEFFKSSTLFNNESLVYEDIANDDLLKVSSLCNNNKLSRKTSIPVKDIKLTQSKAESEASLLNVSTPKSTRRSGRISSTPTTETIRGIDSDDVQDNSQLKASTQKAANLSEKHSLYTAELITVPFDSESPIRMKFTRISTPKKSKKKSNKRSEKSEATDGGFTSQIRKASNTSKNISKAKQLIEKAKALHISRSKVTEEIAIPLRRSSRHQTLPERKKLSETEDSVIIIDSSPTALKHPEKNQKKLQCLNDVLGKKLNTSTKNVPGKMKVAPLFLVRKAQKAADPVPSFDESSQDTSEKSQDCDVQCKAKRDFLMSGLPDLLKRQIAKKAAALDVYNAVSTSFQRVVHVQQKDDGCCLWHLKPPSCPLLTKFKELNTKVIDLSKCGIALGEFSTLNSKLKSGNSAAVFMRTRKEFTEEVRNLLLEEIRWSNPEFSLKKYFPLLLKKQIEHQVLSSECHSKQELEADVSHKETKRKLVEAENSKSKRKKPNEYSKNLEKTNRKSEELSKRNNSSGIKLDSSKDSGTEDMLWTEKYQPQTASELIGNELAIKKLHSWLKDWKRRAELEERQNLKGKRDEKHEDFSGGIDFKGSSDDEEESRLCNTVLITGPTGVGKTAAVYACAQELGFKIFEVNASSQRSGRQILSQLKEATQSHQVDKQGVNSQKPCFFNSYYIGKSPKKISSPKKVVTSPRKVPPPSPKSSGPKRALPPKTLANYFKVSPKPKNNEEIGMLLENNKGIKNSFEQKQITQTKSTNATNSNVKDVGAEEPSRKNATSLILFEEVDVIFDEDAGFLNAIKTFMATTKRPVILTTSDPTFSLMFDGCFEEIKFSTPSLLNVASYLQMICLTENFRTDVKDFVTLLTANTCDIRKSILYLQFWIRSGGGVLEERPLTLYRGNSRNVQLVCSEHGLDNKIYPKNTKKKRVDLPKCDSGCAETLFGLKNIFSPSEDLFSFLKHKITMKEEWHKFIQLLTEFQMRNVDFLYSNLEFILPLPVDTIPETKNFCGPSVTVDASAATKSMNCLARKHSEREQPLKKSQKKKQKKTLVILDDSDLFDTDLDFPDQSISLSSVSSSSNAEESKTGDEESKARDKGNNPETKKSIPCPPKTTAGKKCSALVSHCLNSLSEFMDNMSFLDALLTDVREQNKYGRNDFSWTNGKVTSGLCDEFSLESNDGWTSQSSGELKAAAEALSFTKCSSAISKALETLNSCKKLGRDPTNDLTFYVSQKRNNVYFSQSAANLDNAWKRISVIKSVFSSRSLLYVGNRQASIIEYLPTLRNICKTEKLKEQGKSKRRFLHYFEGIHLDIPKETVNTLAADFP
Method in brief: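 ELG1-luciferase HEK293T reporter; 5-fluorouridine + compound/DMSO, 16 hr, 37 °C, 5% CO2; ONE-Glo 30 min RT; luminescence read, qHTS format.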

[7] = biological target: Thyrotropin-releasing hormone receptor (Homo sapiens) (UniProt P34981); experiment: qHTS for Small Molecule Agonists and Allosteric Enhancers of Human TRH Receptor: Validation Screen for Agonists (AID 493127;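 active = calcium activation more than 3 SD above the typical response in the agonist read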;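 also: intracellular calcium rise by fluo-8 fluorescence before TRH EC20 addition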); settings: TRH receptor agonist cell assay; at 2 µM; stronger effect = higher value
Thyrotropin-releasing hormone receptor (Homo sapiens), sequence (P34981 whole entry, looked up): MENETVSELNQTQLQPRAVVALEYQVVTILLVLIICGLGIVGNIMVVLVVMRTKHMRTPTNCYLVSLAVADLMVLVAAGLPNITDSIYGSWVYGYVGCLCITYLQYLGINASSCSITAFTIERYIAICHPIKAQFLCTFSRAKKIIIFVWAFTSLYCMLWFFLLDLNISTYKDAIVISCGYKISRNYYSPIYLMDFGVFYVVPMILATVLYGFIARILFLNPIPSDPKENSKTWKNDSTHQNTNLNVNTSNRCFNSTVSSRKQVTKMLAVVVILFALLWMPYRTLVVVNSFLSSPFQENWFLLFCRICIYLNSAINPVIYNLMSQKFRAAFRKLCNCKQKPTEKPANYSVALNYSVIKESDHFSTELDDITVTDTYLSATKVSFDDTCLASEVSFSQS
Method in brief: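 Read-out: intracellular calcium release measured kinetically by FDSS (fluo-8, ex 480/em 530 nm), 1 reading/s after a 10-cycle baseline. TRHR cells, 2000/well, cultured 18 h at 33.5C, dye-loaded at room temp. Compound-evoked positive calcium signal flags agonists.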

[8] = Nrf2 qHTS screen for inhibitors: Validation (AID 493153; active = well fitted inhibition curve with a large enough effect in the main read-out, with a control signal flat, not every such curve was filed as active); settings: viability change: measured here: cytotoxicity max response
Method in brief: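 Concentration-response test in A549 ARE_Fluc reporter cells (5% FBS OPTI-MEM), compound exposure 18-24 h at 37°C, 5% CO2. Cell viability measured first by CellTiter-Fluor fluorescence; ARE-driven luciferase luminescence then measured as Nrf2 activity.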

[9] = qHTS for Inhibitors of Cell Surface uPA Generation: Validation Assay (AID 493164);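 also: RAW 264.7 macrophage cells exposed to compound for 18 h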
Method in brief: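 Compounds are titrated over seven points (2.45 nM–38.3 uM final) onto pre-plated RAW 264.7 cells and incubated for 18 h. Retained intracellular ATP, measured with ATP-Lite, indicates blocked lethal factor entry.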

[10] = biological target: Galactokinase (Homo sapiens) (UniProt P51570); experiment: qHTS Validation Assay for Inhibitors of Human Galactokinase (GALK) (AID 493189)
Galactokinase (Homo sapiens), sequence (P51570 whole entry, looked up): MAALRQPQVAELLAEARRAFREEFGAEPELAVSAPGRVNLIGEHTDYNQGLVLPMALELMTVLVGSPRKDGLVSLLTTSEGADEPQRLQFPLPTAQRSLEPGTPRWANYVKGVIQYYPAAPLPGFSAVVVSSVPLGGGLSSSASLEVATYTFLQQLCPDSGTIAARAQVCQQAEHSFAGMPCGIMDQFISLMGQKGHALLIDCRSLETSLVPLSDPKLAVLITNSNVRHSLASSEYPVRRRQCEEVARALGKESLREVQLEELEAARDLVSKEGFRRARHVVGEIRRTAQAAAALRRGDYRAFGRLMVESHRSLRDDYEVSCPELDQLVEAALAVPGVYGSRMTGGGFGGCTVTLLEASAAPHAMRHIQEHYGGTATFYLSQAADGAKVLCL
Method in brief: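 GALK (5 nM) with 35 uM ATP and 100 uM galactose in HEPES pH 8.0 with MgCl2, NaCl, DTT and BSA. Reaction ran 1 h at room temperature. Residual ATP read by Kinase-Glo Plus luminescence.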

[11] = Validation screen for small molecules that induce DNA re-replication in SW480 colon adenocarcinoma cells (AID 504364)
Method in brief: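 Read-out: total Hoechst intensity of nuclei by fluorescence scanning imager; hits raise the fraction of nuclei with elevated DNA content. Cells received compound for 48 hr at 37 C before a 40 min stain.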

[12] = biological target: Peptidyl-prolyl cis-trans isomerase NIMA-interacting 1 (Homo sapiens) (UniProt Q13526); experiment: qHTS Validation Assay to Find Inhibitors of Pin1 (AID 504536; active = well fitted inhibition curve with a large enough effect in the polarisation, with a control signal flat, not every such curve was filed as active; the % refers to the polarisation)
Peptidyl-prolyl cis-trans isomerase NIMA-interacting 1 (Homo sapiens), sequence (Q13526 whole entry, looked up): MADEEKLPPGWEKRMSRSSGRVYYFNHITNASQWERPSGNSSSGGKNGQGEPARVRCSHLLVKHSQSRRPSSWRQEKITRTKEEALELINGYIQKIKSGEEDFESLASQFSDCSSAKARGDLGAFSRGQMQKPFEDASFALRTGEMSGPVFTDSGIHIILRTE
Method in brief: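 Fluorescence polarization competition: compounds (titration) displace HiFluor-488-labeled Pin1-1b peptide from Pin1 (0.3 uM final) in pH 7.5 HEPES buffer with DTT, 10 min at room temperature; %Activity normalized to no-enzyme wells, curves fitted.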

[13] = biological target: Phosphoglycerate kinase, glycosomal (Trypanosoma brucei brucei) (UniProt P07378); experiment: qHTS Validation Assay to Find Inhibitors of Phosphoglycerate Kinase (AID 504547)
Phosphoglycerate kinase, glycosomal (Trypanosoma brucei brucei), sequence (P07378 whole entry, looked up): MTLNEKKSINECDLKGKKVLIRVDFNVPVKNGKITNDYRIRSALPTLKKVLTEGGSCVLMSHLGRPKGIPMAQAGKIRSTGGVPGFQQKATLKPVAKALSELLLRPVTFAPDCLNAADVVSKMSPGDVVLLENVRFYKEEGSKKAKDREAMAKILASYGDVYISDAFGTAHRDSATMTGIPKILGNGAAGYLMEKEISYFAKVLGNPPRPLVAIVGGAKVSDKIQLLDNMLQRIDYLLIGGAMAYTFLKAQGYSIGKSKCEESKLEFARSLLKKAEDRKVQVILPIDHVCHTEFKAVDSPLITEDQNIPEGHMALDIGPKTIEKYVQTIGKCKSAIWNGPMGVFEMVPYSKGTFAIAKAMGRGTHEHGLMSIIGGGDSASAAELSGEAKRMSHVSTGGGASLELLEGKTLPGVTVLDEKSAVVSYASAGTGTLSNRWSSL
Method in brief: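 Luminescence end-point (Kinase-Glo Plus, 10 min) after a 60 min room-temperature coupled reaction. GAPDH at 100nM final supplies 1,3-BPG to PGK. Buffer: 100mM TEA pH 7.6, 5mM MgCl2, 0.01% Tween-20. Wells lacking PGK served as controls.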

[14] = biological target: phosphoglycerate mutase (Leishmania major) (UniProt Q4Q090); experiment: qHTS Validation Assay to Find Inhibitors of Phosphoglycerate Mutase (AID 504548); also: series mostly up to about 58 µM
phosphoglycerate mutase (Leishmania major), sequence (Q4Q090 1-553): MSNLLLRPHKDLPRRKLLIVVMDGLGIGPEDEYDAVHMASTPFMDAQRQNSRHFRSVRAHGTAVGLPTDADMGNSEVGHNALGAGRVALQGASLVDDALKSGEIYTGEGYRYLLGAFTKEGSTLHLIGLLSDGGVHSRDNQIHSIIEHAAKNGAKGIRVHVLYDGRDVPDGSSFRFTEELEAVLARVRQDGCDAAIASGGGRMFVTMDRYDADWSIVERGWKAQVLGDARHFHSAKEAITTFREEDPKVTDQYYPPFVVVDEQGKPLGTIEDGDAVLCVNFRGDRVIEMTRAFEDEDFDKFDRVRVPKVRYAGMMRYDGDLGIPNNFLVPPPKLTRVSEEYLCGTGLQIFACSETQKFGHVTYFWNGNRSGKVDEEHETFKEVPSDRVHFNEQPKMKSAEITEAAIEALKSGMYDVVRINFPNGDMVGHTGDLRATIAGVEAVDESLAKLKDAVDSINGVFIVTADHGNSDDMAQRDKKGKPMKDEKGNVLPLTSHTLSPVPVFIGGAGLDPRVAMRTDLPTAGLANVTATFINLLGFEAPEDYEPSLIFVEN
Method in brief: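 Lm PGAM at 1.25 nM final with substrate in 100 mM TEA pH 7.6, 5 mM MgCl2, 0.01% Tween-20; 45 min at room temperature. Kinase-GloPlus added, 10 min, end-point luminescence read.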

[15] = qHTS for Inhibitors of ATXN expression: Validation (AID 588378); also: nearly all actives have a fitted effect of over 75% in size; also: potency is read from the fitted curve at half-maximal effect
Method in brief: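 HEK293 cells carrying ATXN2-firefly luciferase reporter, treated with compound 24 h at 37 °C. Viability read first by CellTiter-Fluor (405/525 nm), then reporter expression by Bright-Glo luminescence; controls were a known ATXN2 expression inhibitor and a luciferase inhibitor.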

[16] = biological target: Ubiquitin carboxyl-terminal hydrolase 1 (Homo sapiens) (UniProt O94782); experiment: Inhibitors of USP1/UAF1: Pilot qHTS (AID 504865);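 also: rhodamine fluorescence freed from ubiquitin-rhodamine substrate followed over time; top concentration of the series differs between compounds; nearly all actives have a fitted effect of over 35% in size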
Method in brief: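 USP1/UAF1 complex at 1 nM preincubated 15 min at room temperature with compound, then Ub-Rho substrate added at 150 nM final. Fluorescence (480/540 nm) read kinetically in 50 mM HEPES pH 7.8, 0.5 mM EDTA, 1 mM TCEP, 0.1 mg/ml BSA, 0.01% Tween-20.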

| Compound | Potency [1] | outcome [2] | Potency [3] | outcome [4] | outcome [5] | Potency [6] | activation [7] | outcome [8] | viability change [8] [%] | outcome [9] | outcome [10] | outcome [11] | outcome [12] | outcome [13] | outcome [14] | Potency [15] | Potency [16] |
| --- | --- | --- | --- | --- | --- | --- | --- | --- | --- | --- | --- | --- | --- | --- | --- | --- | --- |
| C[C@]12CC[C@@H]3c4ccc(O)cc4CC[C@H]3[C@@H]1CC[C@@H]2O | inactive | inactive | inactive | inactive | inactive | inactive | 4.75% (inactive) | inactive | 1.87 | inactive | inactive | inactive | inactive | inactive | inactive | inactive |  |
| C[N+]1(CCCCC[N+]2(C)CCCC2)CCCC1 | inactive | inactive | inactive | inactive | inactive | inactive | 0.75% (inactive) | inactive | 1.12 | inactive | inactive | inactive | inactive | inactive | inactive | inactive | inactive |
| CC(CCc1ccccc1)NCC(O)c1ccc(O)c(C(N)=O)c1 (centres undefined) | inactive | inactive | inactive |  | inactive |  | 0.875% (inactive) | inactive | -13.8 | inactive | inactive | inactive | inactive | inactive | inactive |  | inactive |
| C1CCc2nnnn2CC1 | inactive | inactive | inactive |  | inactive |  | -0.375% (inactive) | inactive | 4.51 | inactive | inactive | inactive | inactive | inactive | inactive | inactive | inactive |
| CC/C(=C(/CC)c1ccc(O)cc1)c1ccc(O)cc1 |  |  |  | inactive |  |  |  |  |  |  |  |  |  |  |  |  |  |
| COc1cccc(CCc2ccccc2OCC(CN(C)C)OC(=O)CCC(=O)O)c1 (centres undefined) |  |  |  | inactive |  |  |  |  |  |  |  |  |  |  |  |  |  |
| COC(=O)[C@H]1[C@H]2C[C@H]3c4[nH]c5ccccc5c4CCN3C[C@H]2CC[C@@H]1O | inactive | inactive | inactive |  | inactive | inactive | 1.44% (inactive) | inactive | -3.55 | inactive | inactive | inactive | inactive | inactive | inactive | inactive | inactive |
| COc1cc(NS(C)(=O)=O)ccc1Nc1c2ccccc2nc2ccccc12 | inactive | inactive | 1.12 µM (active) | inactive |  | 14.6 µM (active) | -3.12% (inactive) |  |  | inactive | inactive | inactive | inactive | inactive | inactive | 0.355 µM (active) |  |
| O=C(O)CNC(=O)c1ccccc1 |  |  |  | inactive |  |  |  |  |  |  |  |  |  |  |  |  |  |
| CC(=O)O[C@H]1C[C@@H]2CC[C@@H]3[C@H](CC[C@@]4(C)[C@H]3C[C@H]([N+]3(C)CCCCC3)[C@@H]4OC(C)=O)[C@@]2(C)C[C@@H]1[N+]1(C)CCCCC1 | inactive | inactive | inactive |  | inactive | inactive |  | inactive | -0.593 | inactive |  |  | inactive | inactive | inactive | inactive |  |
| CCC(NC(C)C)C(O)c1ccc(O)c(O)c1 (centres undefined) | inactive | inactive | inactive |  | inactive | inactive | 0.625% (inactive) | inactive | -19.1 | inactive | inactive | inactive | inactive | inactive |  |  | inactive |
| CNCCC=C1c2ccccc2CCc2ccccc21 | 20 µM (active) | inactive |  | inactive | inactive |  | 0.625% (inactive) |  |  | inactive | inactive | inactive | inactive | inactive | inactive | 15.8 µM (active) | inactive |
| C[C@H](O)C(=O)Nc1c(I)c(C(=O)NC(CO)CO)c(I)c(C(=O)NC(CO)CO)c1I |  |  |  | inactive |  |  |  |  |  |  |  |  |  |  |  |  |  |
| CN1C2CCC1CC(OC(=O)c1c[nH]c3ccccc13)C2 (centres undefined) | inactive | inactive | inactive |  | inactive | inactive | 0.812% (inactive) | inactive | -7.62 | inactive | inactive | inactive | inactive | inactive | inactive |  | inactive |
| N[C@H](CO)C(=O)O | inactive | inactive | inactive |  | inactive | inactive | 0.688% (inactive) | inactive | 0.276 | inactive | inactive | inactive | inactive | inactive | inactive | inactive | inactive |
| CC1(C)CCC(NC(=O)[C@@H](N)CCC(=O)O)CC1 | inactive | inactive | inactive | inactive | inactive | inactive | 0.125% (inactive) | inactive | 2.98 | inactive | inactive | inactive | inactive | inactive | inactive | inactive | inactive |
| CC[C@H](C)C(=O)O[C@H]1CCC=C2C=C[C@H](C)[C@H](CC[C@@H]3C[C@@H](O)CC(=O)O3)[C@H]21 | inactive |  | inactive |  |  | inactive |  | inactive | -16.9 | inactive |  |  | inactive | inactive | inactive | inactive | inactive |
| N[C@@H](Cc1cnc[nH]1)C(=O)O | inactive | inactive | inactive | inactive | inactive |  | 0.0625% (inactive) | inactive | 0.846 | inactive | inactive | inactive | inactive | inactive | inactive | inactive | inactive |
